The text below walks through data of PubChem BioAssay.

Experiment [1] in a line: viability loss with induced miR-34 in A549 – imaging, A549 dox-inducible miR-34, nuclei and caspase counts, primary screen (AID 1347080). The conditions noted are these: A549 miR-34 inducible, Hoechst nuclei count, 48 h.
Experiment [2] in a line: blockers of cellular phospholipid synthesis – cell-based, LOPAC library, screen 4, primary screen (AID 1347384; call rule not given here). Conditions: animal cells, phospholipid biosynthesis inhibition screen; at 10 µM.
Experiment [3] in a line: MELAS cybrid and Rieske KO viability enhancers – cell-based, MELAS cybrids, Rieske KO mouse fibroblasts, CellTiter-Glo, primary screen (AID 1508586;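 active = mean z-score across replicates of 1.96 or higher in either the MELAS or the Rieske mutant cell line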;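 note: z relative to plate mean and SD of compound and empty wells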). Conditions: low glucose.
A short description of experiment [4]: chitosan synthesis blockers in C. neoformans – flow cytometry, Cibacron Brilliant Red staining (AID 1347148; call rule not given here;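 note: compound exposure lasted three days at 37 degrees C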). The conditions noted are these: Cryptococcus neoformans chitosan, stronger effect = lower value; at 10 µM unless noted.
[5] abbreviates: stronger effect = lower value, cell number ratio, induced over uninduced.
Where [6] appears, read: measured here: relative caspase fold change +Dox/-Dox.
Setting [7] is: measured here: total cells with miR-34 induction, stronger effect = lower value.
[8] abbreviates: measured here: total cells without miR-34 induction.
[9] abbreviates: MELAS cybrid survival, CellTiter-Glo 48 h, stronger effect = higher value.
[10] abbreviates: Rieske KO mouse fibroblast survival, CellTiter-Glo 72 h.

Structures are written as SMILES. Where “and” joins values, the source holds several entries; their conditions need not be identical. Identical values can stand only once. Calls of active or inactive are those of the source.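 Rule for the calls, unless noted: active = compounds whose cell count with miR-34 switched on is under 0.7 times the count with it off; inactive = the rest.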

As to `CC(CN(C)C)CN1c2ccccc2CCc2ccccc21` (stereo not drawn), the fold change in experiment [1] (setting [5]) was 1.11 (inactive) and 0.82 (inactive) and 0.914 (inactive); in experiment [1] (setting [6]) it was 1.28 and 1.05 and 3.48. Besides, the cell count in experiment [1] (setting [7]) was 8450 and 7420 and 11100; in experiment [1] (setting [8]) it was 7640 and 9050 and 12100. In experiment [2], the compound was classed as inactive. The results for the z-score in experiment [3] (setting [9]) and in experiment [3] (setting [10]) were -0.24 (inactive) and -0.99, respectively.

Consider `CC(C)NC[C@@H](O)COc1cccc2ccccc12`, for which the fold change is 0.945 (inactive) in experiment [1] (setting [5]) and 0.937 in experiment [1] (setting [6]). The cell count in experiment [1] (setting [7]) stood at 8050; in experiment [1] (setting [8]) it was 8520.

For the compound `O=C(O)CCCCCCCC(=O)O`, the fold change in experiment [1] (setting [5]) was 0.959 (inactive) and 0.941 (inactive); in experiment [1] (setting [6]) it was 0.966 and 3.31. Besides, the cell count in experiment [1] (setting [7]) was 9890 and 11100; in experiment [1] (setting [8]), 10300 and 11800. In addition, the compound was classed as inactive in experiment [2].

In the case of `NC(Cc1ccc(Cl)cc1)C(=O)O` (stereo not drawn), the fold change is 0.993 (inactive) in experiment [1] (setting [5]) and 1.95 in experiment [1] (setting [6]). Moreover, the cell count in experiment [1] (setting [7]) and in experiment [1] (setting [8]) was 10900 in each case. In addition, in experiment [2], the call was inactive.

In the case of `CC(C(=O)O)c1ccc(CC2CCCC2=O)cc1` (stereo not drawn), the fold change in experiment [1] (setting [5]) is 1.07 (inactive) and 1 (inactive); in experiment [1] (setting [6]) it was 0.862 and 2.11. The cell count in experiment [1] (setting [7]) is 11000 and 10200; in experiment [1] (setting [8]) it was 10200. In addition, the call in experiment [2] was inactive.

In the case of `NC(=O)c1ccccc1O`, the fold change was 0.92 (inactive) in experiment [1] (setting [5]) and 3.12 in experiment [1] (setting [6]). For the same compound, the cell count in experiment [1] (setting [7]) was determined as 11700; in experiment [1] (setting [8]) it was 12800.

As for `Cc1nc2sccn2c(=O)c1CCN1CCC(=C(c2ccc(F)cc2)c2ccc(F)cc2)CC1`, the fold change in experiment [1] (setting [5]) was 1.04 (inactive) and 0.919 (inactive) and 0.754 (inactive); in experiment [1] (setting [6]), 0.73 and 0.904 and 7.37. Moreover, the cell count was 8680 and 6720 and 10000 in experiment [1] (setting [7]); 8330 and 7320 and 13300 in experiment [1] (setting [8]). The call in experiment [2] was inactive.

On to `C[C@H](NC(CCc1ccccc1)C(=O)O)C(=O)N1CCC[C@H]1C(=O)O` (stereo partly drawn), for which the fold change is 0.987 (inactive) and 0.909 (inactive) in experiment [1] (setting [5]); 0.994 and 1.8 in experiment [1] (setting [6]). Further, the cell count in experiment [1] (setting [7]) is 9660 and 10200; in experiment [1] (setting [8]) it was 9790 and 11200. Besides, the compound was called inactive in experiment [2]. The z-score was -0.542 (inactive) in experiment [3] (setting [9]) and -1.35 in experiment [3] (setting [10]).

For the compound `Oc1ccc(Cl)c2cccnc12`, the fold change is 0.902 (inactive) in experiment [1] (setting [5]) and 0.654 in experiment [1] (setting [6]). Besides, the figures for the cell count in experiment [1] (setting [7]) and in experiment [1] (setting [8]) were 10900 and 12000, respectively.

With `CCN(CC)C(=O)c1cccc(C)c1`, the fold change was 0.989 (inactive) in experiment [1] (setting [5]) and 1.76 in experiment [1] (setting [6]). The cell count in experiment [1] (setting [7]) is 11700; in experiment [1] (setting [8]) it was 11800.

As for `CN(C)[C@@H]1C(=O)C(C(N)=O)=C(O)[C@@]2(O)C(=O)C3=C(O)c4c(O)ccc(Cl)c4[C@@H](O)[C@H]3C[C@@H]12`, the fold change was 1 (inactive) and 0.852 (inactive) and 0.887 (inactive) in experiment [1] (setting [5]); 0.853 and 1.42 and 3.05 in experiment [1] (setting [6]). The cell count in experiment [1] (setting [7]) is 2520 and 7990 and 10000; in experiment [1] (setting [8]) it was 2520 and 9380 and 11300. The result in experiment [2] was inactive. Moreover, the z-score in experiment [3] (setting [9]) is 0.25 (inactive); in experiment [3] (setting [10]) it was -1.49.

`NC1CCN(c2cccc(Cl)n2)CC1`: the fold change was 0.969 (inactive) and 0.942 (inactive) in experiment [1] (setting [5]); 1.72 and 1.85 in experiment [1] (setting [6]). Further, the cell count was 9480 and 9570 in experiment [1] (setting [7]); 9780 and 10200 in experiment [1] (setting [8]).

Turning to `Cc1nnc(SCC2=C(C(=O)O)N3C(=O)[C@@H](NC(=O)Cn4cnnn4)[C@H]3SC2)s1`, the fold change is 1.03 (inactive) and 0.804 (inactive) and 0.912 (inactive) in experiment [1] (setting [5]); 1.87 and 0.957 and 4.16 in experiment [1] (setting [6]). The cell count was 10400 and 8100 and 11000 in experiment [1] (setting [7]); 10100 and 12000 in experiment [1] (setting [8]). Further, the compound was classed as inactive in experiment [2]. Also, the z-score was 0.651 (inactive) in experiment [3] (setting [9]) and 0.288 in experiment [3] (setting [10]).

As for `C[n+]1cc2c3c(ccc2c2ccc4cc5c(cc4c21)OCO5)OCO3`, the fold change is 0.823 (inactive) and 1.84 (inactive) and 1.11 (inactive) in experiment [1] (setting [5]); 0.926 and 0.714 and 1.64 in experiment [1] (setting [6]). The cell count in experiment [1] (setting [7]) was 552 and 933 and 1830; in experiment [1] (setting [8]), 672 and 507 and 1640. Further, in experiment [2], the compound was classed as inactive.

For `CCCCCCCC/C=C\CCCCCCCC(=O)NCc1ccc(O)c(OC)c1`, the fold change in experiment [1] (setting [5]) was 1.07 (inactive) and 0.928 (inactive) and 0.945 (inactive); in experiment [1] (setting [6]), 0.981 and 1.03 and 0.614. Also, the cell count in experiment [1] (setting [7]) is 10500 and 5740 and 9140; in experiment [1] (setting [8]), 9800 and 6180 and 9670. For the same compound, the outcome in experiment [2] was inactive.

For `O=C(O)CN1C(=O)c2cccc3cccc(c23)C1=O`, the fold change in experiment [1] (setting [5]) is 0.898 (inactive) and 0.959 (inactive) and 0.946 (inactive); in experiment [1] (setting [6]), 1.04 and 0.818 and 2.08. Moreover, the cell count in experiment [1] (setting [7]) was 5450 and 8540 and 11100; in experiment [1] (setting [8]), 6060 and 8900 and 11700. The fold fluorescence in experiment [4] is 3.97 [at 195.9 µM] (inactive).

For the compound `Cc1c(O)cccc1C(=O)N[C@@H](CSc1ccccc1)[C@H](O)CN1C[C@H]2CCCC[C@H]2C[C@H]1C(=O)NC(C)(C)C`, the fold change in experiment [1] (setting [5]) was 0.973 (inactive) and 1.07 (inactive); in experiment [1] (setting [6]), 1.56 and 1.1. Also, the cell count in experiment [1] (setting [7]) is 1740 and 4590; in experiment [1] (setting [8]), 1780 and 4280. Further, the compound was called inactive in experiment [2]. The z-score in experiment [3] (setting [9]) was -0.847 (inactive) and 0.17; in experiment [3] (setting [10]), 0.453 and 2.01.

For the compound `CN(C)CCCN1c2ccccc2Sc2ccccc21`, the fold change was 0.997 (inactive) and 0.896 (inactive) and 0.916 (inactive) in experiment [1] (setting [5]); 1.96 and 1.17 and 2.21 in experiment [1] (setting [6]). The cell count was 7860 and 8360 and 9720 in experiment [1] (setting [7]); 7880 and 9340 and 10600 in experiment [1] (setting [8]). Moreover, in experiment [2], the call was inactive. For the same compound, the z-score in experiment [3] (setting [9]) is -0.514 (inactive); in experiment [3] (setting [10]), -0.0726.

As to `CCCCCCc1ccc(O)cc1O`, the fold change was 0.901 (inactive) in experiment [1] (setting [5]) and 1.55 in experiment [1] (setting [6]). The cell count was 11000 in experiment [1] (setting [7]) and 12200 in experiment [1] (setting [8]).

As to `NC/C=C/C(=O)O`, the results for the fold change in experiment [1] (setting [5]) and in experiment [1] (setting [6]) were 1.01 (inactive) and 1.35, respectively. Moreover, the results for the cell count in experiment [1] (setting [7]) and in experiment [1] (setting [8]) were 10300 and 10200, respectively. The compound was classed as inactive in experiment [2].

With `C[C@](N)(Cc1ccc(O)cc1)C(=O)O`, the fold change in experiment [1] (setting [5]) was 1.06 (inactive); in experiment [1] (setting [6]), 0.881. Besides, the cell count was determined as 10300 in experiment [1] (setting [7]) and 9680 in experiment [1] (setting [8]). The outcome in experiment [2] was inactive.

Regarding `CC(=O)OCC1=C(C(=O)O)N2C(=O)[C@@H](NC(=O)Cc3cccs3)[C@H]2SC1`, the fold change was 1.04 (inactive) and 0.943 (inactive) and 0.907 (inactive) in experiment [1] (setting [5]); 2.01 and 1.12 and 1.53 in experiment [1] (setting [6]). Besides, the cell count in experiment [1] (setting [7]) was 10600 and 8990 and 11000; in experiment [1] (setting [8]) it was 10300 and 9530 and 12100. Besides, in experiment [2], the call was inactive. Besides, the values for the z-score in experiment [3] (setting [9]) and in experiment [3] (setting [10]) were -0.988 (inactive) and -1.16, respectively.

Take `NCCCC(=O)O`: the results for the fold change in experiment [1] (setting [5]) and in experiment [1] (setting [6]) were 1.09 (inactive) and 1.86, respectively. Further, the cell count in experiment [1] (setting [7]) amounted to 10000; in experiment [1] (setting [8]), 9160. The compound was classed as inactive in experiment [2].

Take `CCN(CC)CCNC(=O)c1ccc(NC(C)=O)cc1`: the fold change was 1.04 (inactive) and 0.905 (inactive) in experiment [1] (setting [5]); 1.99 and 4.44 in experiment [1] (setting [6]). Further, the cell count is 10300 and 12600 in experiment [1] (setting [7]); 9910 and 14000 in experiment [1] (setting [8]). The outcome in experiment [2] was inactive.
